The results in this text go back to PubChem BioAssay (EPA / NIEHS).

For orientation: AC50 means the concentration at which the activity in the assay is half-maximal.

Records with an inconclusive call do not appear. More than one record can exist for a structure, and the calls need not agree. Activity calls are given as the source filed them. How the source made its calls, unless noted: active means hit-call score of the fitted dose curve at least 0.9, where 1 is the maximum; inconclusive means response in the unintended direction; inactive means score below 0.9.

Experiment [1] in a line: ATG_GLI_CIS: Attagene CIS-FACTORIAL HepG2 Assay for human Zinc Finger Protein GLI1 (AID 2282945; active means hit-call score of the fitted dose curve at least 0.9, where 1 is the maximum; inactive means score below 0.9). The conditions noted are these: HepG2, Attagene cis-factorial reporter mRNA, GLI element; actives raise or lower the signal. An outline of the steps:
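Bidirectional curve fits relative to DMSO, using reporter mRNA levels from RT-PCR plus capillary electrophoresis. Cells were HepG2 transiently carrying cis-regulated reporter constructs, harvested 24 h after dosing.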

Experiment [2] can be described thus: ATG_GRE_CIS: Attagene CIS-FACTORIAL HepG2 Assay for human Glucocorticoid Response Elements (GRE) (AID 2282947; active means hit-call score of the fitted dose curve at least 0.9, where 1 is the maximum; inactive means score below 0.9). The conditions noted are these: HepG2 GRE cis-reporter, Attagene multiplex mRNA; actives raise or lower the signal. An outline of the steps:
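Multiplexed cis-reporter mRNA induction, HepG2, 24 h post-dose. RT-PCR, FAM-labelled, HpaI-digested amplicons by CE. Bidirectional fit vs DMSO.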

Experiment [3] deals with Hepatocyte nuclear factor 6 (Homo sapiens) (UniProt Q9UBC0). Description: ATG_HNF6_CIS: Attagene CIS-FACTORIAL HepG2 Assay for human Hepatocyte Nuclear Factor 6 (HNF6) (AID 2282952; active means hit-call score of the fitted dose curve at least 0.9, where 1 is the maximum; inactive means score below 0.9). To be noted: HepG2 Attagene cis-factorial HNF6 reporter transcription; actives raise or lower the signal. An outline of the steps: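 Endogenous transcription factor activity in human HepG2 liver cells was captured through cis-regulated reporter constructs. After 24 h treatment, reporter mRNA was measured by RT-PCR with capillary electrophoresis, and activity was fitted in both directions relative to DMSO.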

Experiment [4] in a line: ATG_PBREM_CIS: Attagene CIS-FACTORIAL HepG2 Assay for human Phenobarbital-responsive Enhancer Module (PBREM) (AID 2282955; active means hit-call score of the fitted dose curve at least 0.9, where 1 is the maximum; inactive means score below 0.9). To be noted: HepG2 PBREM cis-reporter, Attagene multiplexed transcription; actives raise or lower the signal. Summed up: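 Measures endogenous factor action on a phenobarbital-responsive enhancer module. HepG2 transiently carrying cis reporters, 24 h treatment, mRNA read-out by RT-PCR plus capillary electrophoresis.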

Experiment [5] can be described thus: ATG_SREBP_CIS: Attagene CIS-FACTORIAL HepG2 Assay for human Sterol Regulatory Element Binding (SREBP) (AID 2282962; active means hit-call score of the fitted dose curve at least 0.9, where 1 is the maximum; inactive means score below 0.9). The conditions noted are these: HepG2 Attagene cis-factorial SREBP reporter, mRNA; actives raise or lower the signal. An outline of the steps: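 Endogenous factor activity is measured in HepG2 through multiplexed reporter units under cis-element control. Following a 24 h incubation, reporter transcripts are reverse-transcribed, PCR-amplified and sized by capillary electrophoresis; activity is fitted in both directions relative to DMSO.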

For experiment [6], the target named is Signal transducer and activator of transcription 3 (Homo sapiens) (UniProt P40763). The experiment in a line: ATG_STAT3_CIS: Attagene CIS-FACTORIAL HepG2 Assay for human Signal Transducer and Activator of Transcription 3 (STAT3) (AID 2282963; active means hit-call score of the fitted dose curve at least 0.9, where 1 is the maximum; inactive means score below 0.9). The conditions noted are these: HepG2, Attagene cis-factorial STAT3 reporter transcription; actives raise or lower the signal. Summed up:
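Cis-factorial format: endogenous transcription factors in HepG2 drive transfected reporter units. After 24 h treatment, reporter RNA was reverse-transcribed, amplified, FAM-labelled and HpaI-digested before CE analysis; activity scored in both directions against DMSO.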

The target in experiment [7] is Hepatocyte nuclear factor 4-alpha (Homo sapiens) (UniProt P41235). The experiment in a line: ATG_HNF4a_TRANS: Attagene TRANS-FACTORIAL HepG2 Assay for human Hepatocyte Nuclear Factor 4 alpha (HNF4a) (AID 2282982). To be noted: HepG2 HNF4a transactivation reporter, mRNA readout. Summed up: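 Multiplexed reporter assay: transfected HepG2, 24 h exposure, total RNA → oligo(dT) RT → PCR → 6-FAM extension → HpaI digest → CE fluorescence. DMSO = negative control.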

Experiment [8] is described as follows: ATG_M_06_TRANS: Attagene TRANS-FACTORIAL HepG2 Assay for M06 Transcription Factor (Internal Marker) (AID 2282983). To be noted: HepG2 Attagene TRANS M06 internal marker reporter. Summed up: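 Human liver HepG2 cells bearing transiently transfected chimeric NR-GAL4 reporter units were treated with chemicals for 24 h. Total RNA was reverse-transcribed, reporter sequences amplified and labelled, then quantified by capillary electrophoresis. Activity was fitted upward relative to DMSO.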

Experiment [9] is described as follows: ATG_Oct_MLP_CIS: Attagene CIS-FACTORIAL HepG2 Assay for human Octamer-Binding Transcription Factor (Oct) (AID 2282993; active means hit-call score of the fitted dose curve at least 0.9, where 1 is the maximum; inactive means score below 0.9). To be noted: HepG2 Attagene cis-factorial Oct reporter, mRNA; actives raise or lower the signal. An outline of the steps:
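Cells of the HepG2 line express promoter-controlled reporter sequences whose mRNA levels, after 24 h treatment, are measured by RT-PCR and capillary electrophoresis. Increases and decreases are scored relative to DMSO.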

Experiment [10] addresses human Peroxisome Proliferator-activated Receptor alpha (PPARa), PPARA (gene 5465) (UniProt Q07869). Description: ATG_PPARa_TRANS: Attagene TRANS-FACTORIAL HepG2 Assay for human Peroxisome Proliferator-activated Receptor alpha (PPARa) (AID 2283001). Summed up: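 Transfected HepG2 cells treated with test chemical for 24 h. RNA isolated, reverse-transcribed with oligo(dT), PCR-amplified, FAM-labelled and HpaI-digested. Fragments sized by capillary electrophoresis; gain-of-signal fit relative to DMSO.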

Experiment [11] addresses human Retinoid X Receptor beta (RXRb), RXRB (gene 6257) (UniProt P28702). Description: ATG_RXRb_TRANS: Attagene TRANS-FACTORIAL HepG2 Assay for human Retinoid X Receptor beta (RXRb) (AID 2283013). An outline of the steps:
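Read-out: reporter mRNA induction via RT-PCR plus capillary electrophoresis fluorescence, analysed as signal increase relative to DMSO. Cells were human HepG2, transiently transfected with GAL4-UAS reporter constructs and chimeric receptor-Gal4 fusions, dosed for 24 h.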

Experiment [12] is described as follows: TOX21_p53_BLA_p2_viability: Viability Assessment in the Tox21 HCT-116 p53 Agonism Beta-lactamase Assay, Phase 2 (AID 2283591).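 Further: compound exposure lasted 16 h at 37 °C; actives lower the ATP signal meaning cytotoxicity.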 An outline of the steps: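 Cytotoxicity readout: CellTiter-Glo ATP luminescence, 30 min at room temperature, after the beta-lactamase read. Cells were HCT116 exposed 16 h at 37C to compounds pin-transferred at 217-fold dilution from DMSO stocks.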

A short description of experiment [13]: TOX21_p53_BLA_p3_viability: Viability Assessment in the Tox21 HCT-116 p53 Agonism Beta-lactamase Assay, Phase 3 (AID 2283593).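 Further: cells exposed to compound for 16 h before reading.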 An outline of the steps:
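Cellular ATP was quantified by CellTiter-Glo luminescence, read after 30 min at room temperature. Beforehand, HCT116 cells (4000/well) received compound 5 h post-seeding, 217-fold diluted from DMSO, then incubated 16 h at 37C.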

Experiment [14] has as its target Cellular tumor antigen p53 (Homo sapiens) (UniProt P04637). The experiment in a line: TOX21_p53_BLA_p3_ratio: Tox21 HCT-116 p53 Agonism Beta-lactamase Assay, Ratio, Phase 3 (AID 2283596). Summed up:
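Cells were seeded at 4000/well, rested 5 h at 37C, then dosed with DMSO compound solutions (217-fold dilution) for 16 h. CCF4-AM substrate was loaded for 2 h at room temperature, and the 460/530 nm emission ratio was fitted for gain of signal versus DMSO.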

For experiment [15] the target is unchanged. Description: TOX21_p53_BLA_p5_ratio: Tox21 HCT-116 p53 Agonism Beta-lactamase Assay, Ratio, Phase 5 (AID 2283599). An outline of the steps: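 Beta-lactamase reporter ratio (blue 460 nm over green 530 nm, 405 nm excitation) after 2 h CCF4-AM loading, in HCT-116 cells exposed 16 h at 37 C to compounds pinned at 217-fold dilution. Increases relative to DMSO baseline scored.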

Experiment [16] in a line: TOX21_p53_BLA_p5_viability: Viability Assessment in the Tox21 HCT-116 p53 Agonism Beta-lactamase Assay, Phase 5 (AID 2283600). An outline of the steps:
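Viability is taken from cellular ATP content, measured by luciferase luminescence in the same wells after the beta-lactamase ratio read. Cells are seeded at 4000 per well and exposed to DMSO-dissolved compounds, diluted 217-fold, for 16 h.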

Experiment [17] concerns the target Cellular tumor antigen p53 (Homo sapiens) (UniProt P04637). The experiment in a line: TOX21_p53_BLA_p4_ratio: Tox21 HCT-116 p53 Agonism Beta-lactamase Assay, Ratio, Phase 4 (AID 2283601). An outline of the steps:
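Signal is the blue/green (460nm/530nm) ratio of cleaved versus uncleaved CCF4-AM substrate, read after 2 h substrate loading. Cells were HCT116 carrying the p53-responsive beta-lactamase reporter, dosed 16 h at 37C, 5% CO2; CellTiter-Glo measured in parallel.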

A short description of experiment [18]: ATG_NRF2_ARE_CIS: Attagene CIS-FACTORIAL HepG2 Assay for human Nuclear Factor Erythroid 2 Related Factor 2 (NFR2) response to Antioxidant Response Elements (ARE) (AID 2282992; active means hit-call score of the fitted dose curve at least 0.9, where 1 is the maximum; inactive means score below 0.9). The conditions noted are these: HepG2 Attagene ARE/NRF2 reporter, transcription factor activity; actives raise or lower the signal. Summed up:
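Endogenous transcription factor activity in human liver HepG2 cells is tracked via a cis-element-driven reporter within a multiplexed set. mRNA induction is read by RT-PCR and capillary electrophoresis after 24 h, with DMSO as baseline.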

Experiment [19] in a line: ATG_NF_kB_CIS: Attagene CIS-FACTORIAL HepG2 Assay for human Nuclear Factor Kappa B (NF-kB) (AID 2282991; active means hit-call score of the fitted dose curve at least 0.9, where 1 is the maximum; inactive means score below 0.9). The conditions noted are these: HepG2 Attagene cis-factorial NF-kB reporter mRNA; actives raise or lower the signal. An outline of the steps: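 Fluorescence of labelled RT-PCR products separated by capillary electrophoresis gives reporter mRNA levels from transfected HepG2 cells exposed 24 h; values are fitted in both directions relative to DMSO.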

Experiment [20] has as its target Heat shock factor protein 1 (Homo sapiens) (UniProt Q00613). Description: ATG_HSE_CIS: Attagene CIS-FACTORIAL HepG2 Assay for human Heat Shock Transcription Factor 1 (HSE) (AID 2282953; active means hit-call score of the fitted dose curve at least 0.9, where 1 is the maximum; inactive means score below 0.9). To be noted: HepG2 HSE cis-reporter, Attagene RNA transcription; actives raise or lower the signal. An outline of the steps:
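After a 24 h incubation with test chemical, transfected HepG2 cells were harvested for RNA; reporter transcripts were measured by RT-PCR and capillary electrophoresis. Values reflect gain or loss of signal relative to DMSO.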

Signal transducer and activator of transcription 3 (Homo sapiens), sequence (P40763 whole entry, looked up): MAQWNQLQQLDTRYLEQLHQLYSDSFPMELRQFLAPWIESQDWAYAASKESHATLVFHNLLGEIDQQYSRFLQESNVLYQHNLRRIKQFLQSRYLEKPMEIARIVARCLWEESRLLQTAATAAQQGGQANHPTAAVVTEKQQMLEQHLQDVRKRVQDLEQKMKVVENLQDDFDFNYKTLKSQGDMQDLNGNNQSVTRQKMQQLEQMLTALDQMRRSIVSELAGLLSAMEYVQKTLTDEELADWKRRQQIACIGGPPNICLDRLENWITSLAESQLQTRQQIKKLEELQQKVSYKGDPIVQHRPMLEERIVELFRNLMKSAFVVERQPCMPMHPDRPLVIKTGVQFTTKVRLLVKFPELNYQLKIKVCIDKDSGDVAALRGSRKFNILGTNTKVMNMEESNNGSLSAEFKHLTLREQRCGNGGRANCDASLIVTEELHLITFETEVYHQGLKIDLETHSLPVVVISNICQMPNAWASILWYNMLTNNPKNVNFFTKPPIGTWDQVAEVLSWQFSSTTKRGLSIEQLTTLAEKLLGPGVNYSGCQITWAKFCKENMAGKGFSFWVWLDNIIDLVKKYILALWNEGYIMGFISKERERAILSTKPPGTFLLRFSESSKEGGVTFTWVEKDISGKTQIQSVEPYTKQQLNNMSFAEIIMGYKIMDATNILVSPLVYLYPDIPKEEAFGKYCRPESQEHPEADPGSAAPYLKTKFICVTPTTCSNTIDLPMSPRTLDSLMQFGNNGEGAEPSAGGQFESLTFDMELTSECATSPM
Hepatocyte nuclear factor 4-alpha (Homo sapiens), sequence (P41235 whole entry, looked up): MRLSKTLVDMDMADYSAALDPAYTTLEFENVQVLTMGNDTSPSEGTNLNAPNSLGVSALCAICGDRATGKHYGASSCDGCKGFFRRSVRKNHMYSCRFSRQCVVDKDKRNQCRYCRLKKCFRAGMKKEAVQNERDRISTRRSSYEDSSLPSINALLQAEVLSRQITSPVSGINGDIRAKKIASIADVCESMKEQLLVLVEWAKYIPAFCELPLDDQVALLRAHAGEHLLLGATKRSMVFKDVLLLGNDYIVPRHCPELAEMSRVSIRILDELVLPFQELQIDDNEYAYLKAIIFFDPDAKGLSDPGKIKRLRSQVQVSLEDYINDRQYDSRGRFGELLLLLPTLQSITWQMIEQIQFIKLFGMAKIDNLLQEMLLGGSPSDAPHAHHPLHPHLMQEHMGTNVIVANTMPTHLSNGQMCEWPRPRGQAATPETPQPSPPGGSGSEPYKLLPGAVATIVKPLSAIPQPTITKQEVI
Cellular tumor antigen p53 (Homo sapiens), sequence (P04637 whole entry, looked up): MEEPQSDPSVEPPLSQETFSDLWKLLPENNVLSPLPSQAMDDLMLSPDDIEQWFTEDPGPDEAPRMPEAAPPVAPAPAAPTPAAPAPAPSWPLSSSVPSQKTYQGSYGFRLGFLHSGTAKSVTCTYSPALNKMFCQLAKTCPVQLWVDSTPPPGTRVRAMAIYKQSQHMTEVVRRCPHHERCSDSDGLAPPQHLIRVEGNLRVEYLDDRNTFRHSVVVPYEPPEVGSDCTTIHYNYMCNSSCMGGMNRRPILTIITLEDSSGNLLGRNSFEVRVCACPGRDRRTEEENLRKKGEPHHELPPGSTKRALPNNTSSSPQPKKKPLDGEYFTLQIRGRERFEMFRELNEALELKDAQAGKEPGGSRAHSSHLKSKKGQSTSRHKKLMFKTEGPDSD
human Retinoid X Receptor beta (RXRb), RXRB (gene 6257), sequence (P28702 whole entry, looked up, the tested form may be a part): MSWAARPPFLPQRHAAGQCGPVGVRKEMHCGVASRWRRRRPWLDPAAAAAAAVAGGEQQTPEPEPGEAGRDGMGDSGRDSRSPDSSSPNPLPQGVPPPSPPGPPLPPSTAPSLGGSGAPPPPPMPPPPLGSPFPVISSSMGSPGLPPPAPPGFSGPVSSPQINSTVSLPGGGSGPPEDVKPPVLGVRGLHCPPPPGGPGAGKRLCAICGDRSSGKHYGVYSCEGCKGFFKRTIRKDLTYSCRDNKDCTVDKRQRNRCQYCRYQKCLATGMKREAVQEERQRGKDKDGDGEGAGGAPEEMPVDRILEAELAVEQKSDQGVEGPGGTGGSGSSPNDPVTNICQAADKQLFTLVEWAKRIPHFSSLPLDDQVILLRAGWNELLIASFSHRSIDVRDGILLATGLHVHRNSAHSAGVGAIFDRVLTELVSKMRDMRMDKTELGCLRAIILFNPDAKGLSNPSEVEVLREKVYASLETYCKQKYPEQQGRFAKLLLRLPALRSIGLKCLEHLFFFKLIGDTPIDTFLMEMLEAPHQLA
Hepatocyte nuclear factor 6 (Homo sapiens), sequence (Q9UBC0 whole entry, looked up): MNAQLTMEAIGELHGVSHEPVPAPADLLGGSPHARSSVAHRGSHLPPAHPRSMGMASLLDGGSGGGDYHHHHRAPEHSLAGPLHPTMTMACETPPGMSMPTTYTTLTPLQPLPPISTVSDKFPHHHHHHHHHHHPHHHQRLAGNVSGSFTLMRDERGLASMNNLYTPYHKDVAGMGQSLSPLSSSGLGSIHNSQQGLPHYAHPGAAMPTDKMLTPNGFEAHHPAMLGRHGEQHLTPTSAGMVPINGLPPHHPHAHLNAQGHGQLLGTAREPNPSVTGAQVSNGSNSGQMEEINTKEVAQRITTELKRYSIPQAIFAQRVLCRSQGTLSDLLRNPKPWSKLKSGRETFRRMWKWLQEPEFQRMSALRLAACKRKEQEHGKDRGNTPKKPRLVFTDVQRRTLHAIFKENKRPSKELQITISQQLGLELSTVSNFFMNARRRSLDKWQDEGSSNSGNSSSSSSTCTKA
Heat shock factor protein 1 (Homo sapiens), sequence (Q00613 whole entry, looked up): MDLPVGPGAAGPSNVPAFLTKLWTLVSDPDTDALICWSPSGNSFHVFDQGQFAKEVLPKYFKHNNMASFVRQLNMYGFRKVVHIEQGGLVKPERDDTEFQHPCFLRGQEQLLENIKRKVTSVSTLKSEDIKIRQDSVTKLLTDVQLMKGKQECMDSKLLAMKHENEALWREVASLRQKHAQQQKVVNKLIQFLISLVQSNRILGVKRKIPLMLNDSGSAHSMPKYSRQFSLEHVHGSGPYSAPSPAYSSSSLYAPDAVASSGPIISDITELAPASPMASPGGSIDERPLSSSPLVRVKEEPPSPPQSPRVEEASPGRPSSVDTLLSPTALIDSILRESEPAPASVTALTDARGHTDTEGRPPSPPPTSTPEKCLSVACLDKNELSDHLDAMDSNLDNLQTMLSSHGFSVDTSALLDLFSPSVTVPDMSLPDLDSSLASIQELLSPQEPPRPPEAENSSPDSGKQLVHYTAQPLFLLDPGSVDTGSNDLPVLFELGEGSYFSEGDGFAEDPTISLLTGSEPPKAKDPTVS
human Peroxisome Proliferator-activated Receptor alpha (PPARa), PPARA (gene 5465), sequence (Q07869 whole entry, looked up, the tested form may be a part): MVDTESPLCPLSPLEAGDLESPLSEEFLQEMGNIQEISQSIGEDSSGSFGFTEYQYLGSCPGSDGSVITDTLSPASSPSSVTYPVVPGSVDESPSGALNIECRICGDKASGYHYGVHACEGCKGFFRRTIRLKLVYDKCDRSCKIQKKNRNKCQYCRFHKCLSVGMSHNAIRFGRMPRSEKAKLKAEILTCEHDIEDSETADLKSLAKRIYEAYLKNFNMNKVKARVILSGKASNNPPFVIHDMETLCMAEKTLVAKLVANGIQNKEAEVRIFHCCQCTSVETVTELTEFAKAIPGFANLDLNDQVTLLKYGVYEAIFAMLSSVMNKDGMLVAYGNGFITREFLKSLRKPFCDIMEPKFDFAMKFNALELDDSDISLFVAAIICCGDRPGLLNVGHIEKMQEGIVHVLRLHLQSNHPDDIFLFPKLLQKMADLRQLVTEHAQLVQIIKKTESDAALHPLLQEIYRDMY

For `O=C1NC(=O)[C@@H]2CC=CC[C@H]12`, the outcome in experiment [1], in experiment [2], in [3], in experiment [4], in [5] and in experiment [6] was inactive. For the same molecule, the call in experiment [7], in [8], in [9], in [10], in [11] and in experiment [12] was inactive. Also, the molecule was called inactive in experiment [13], in experiment [14], in experiment [15], in [16] and in experiment [17].
Take `C1=CCC=C1`: the call in [1], in experiment [5], in experiment [6], in experiment [7], in [8] and in experiment [18] was inactive. Moreover, the result in experiment [9], in experiment [10] and in experiment [11] was inactive.
As for `CCCCOC(=O)COc1ccc(Cl)cc1Cl`, the outcome in experiment [1], in experiment [3], in experiment [4], in experiment [5], in experiment [6] and in experiment [7] was inactive. Further, the molecule was classed as inactive in [19], in experiment [18], in [9], in [11], in [12] and in experiment [14]. For the same molecule, the result in [15], in experiment [16] and in experiment [17] was inactive.
On to `CC1=NN(c2cc(Cl)c(S(=O)(=O)O)cc2Cl)C(=O)C1N=Nc1ccc(S(=O)(=O)O)cc1` (centres undefined), for which the molecule was called inactive in experiment [3], in experiment [20], in experiment [6], in experiment [8], in [19] and in experiment [18]. For the same molecule, the outcome in [9], in [11], in experiment [12], in [14], in experiment [15] and in experiment [16] was inactive. Moreover, the result in experiment [17] was inactive.
In the case of `CC(C)(C)NC(=O)[C@@H]1CN(Cc2cccnc2)CCN1C[C@@H](O)C[C@@H](Cc1ccccc1)C(=O)N[C@H]1c2ccccc2C[C@H]1O`, the result in [1], in experiment [2], in experiment [20], in [4], in [5] and in experiment [18] was inactive. Besides, the molecule was called inactive in experiment [11], in experiment [13], in [14] and in experiment [15]. Also, the AC50 was 36.3 µM (active) in experiment [12]; 43 µM (active) in experiment [13]; 43.8 µM (active) in experiment [15]; 37.5 µM (active) in [16]; 39.8 µM (active) in experiment [17].
